# Shown is part of a subset that was picked to be rich in the strongest signals.
# Columns and labels:
# Assay in all cases: glycan array binding signal (z-score within array); higher = stronger binding
# Conditions in all cases: glycan notation: IUPAC condensed, linker removed
# [1] = test system: Gal(b1-3)GlcNAc(b1-3)Gal(b1-4)Glc
# Procedure, shortened: (§1)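 The binding signal is a Z-score computed within each array and averaged over linkers. Arrays of the same protein sequence at different concentrations or buffers were also averaged together. Data originate from 3228 arrays in the Consortium for Functional Glycomics database, kept only where the protein sequence was available.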
# [2] = test system: Gal(b1-3)[Fuc(a1-4)]GlcNAc(b1-2)Man(a1-3)[Gal(b1-3)[Fuc(a1-4)]GlcNAc(b1-2)Man(a1-6)]Man(b1-4)GlcNAc(b1-4)GlcNAc
# Procedure, shortened: as §1
# [3] = test system: Gal(b1-3)GlcNAc(b1-2)Man(a1-3)[GlcNAc(b1-4)][Gal(b1-3)GlcNAc(b1-2)Man(a1-6)]Man(b1-4)GlcNAc(b1-4)GlcNAc
# Procedure, shortened: as §1
# [4] = test system: Gal(b1-3)GlcNAc(b1-3)Gal(b1-4)GlcNAc(b1-6)[Gal(b1-3)GlcNAc(b1-3)]Gal(b1-4)Glc
# Procedure, shortened: as §1
# [5] = test system: Gal(b1-3)GlcNAc(b1-6)Gal(b1-4)GlcNAc
# Procedure, shortened: as §1
# [6] = test system: Gal(b1-3)GlcNAc(b1-6)GalNAc
# Procedure, shortened: as §1
# Gal(b1-3)GlcNAc(b1-2)Man = test system: Gal(b1-3)GlcNAc(b1-2)Man
# Procedure, shortened: as §1
# [7] = test system: Gal(b1-3)GlcNAc(b1-3)Gal(b1-4)GlcNAc(b1-2)[Gal(b1-3)GlcNAc(b1-3)Gal(b1-4)GlcNAc(b1-6)]Man(a1-6)[Gal(b1-3)GlcNAc(b1-3)Gal(b1-4)GlcNAc(b1-2)Man(a1-3)]Man(b1-4)GlcNAc(b1-4)[Fuc(a1-6)]GlcNAc
# Procedure, shortened: as §1
# [8] = test system: Gal(b1-3)GlcNAc(b1-3)Gal(b1-4)GlcNAc(b1-3)Gal(b1-4)GlcNAc(b1-2)[Gal(b1-3)GlcNAc(b1-3)Gal(b1-4)GlcNAc(b1-3)Gal(b1-4)GlcNAc(b1-6)]Man(a1-6)[Gal(b1-3)GlcNAc(b1-3)Gal(b1-4)GlcNAc(b1-3)Gal(b1-4)GlcNAc(b1-2)Man(a1-3)]Man(b1-4)GlcNAc(b1-4)[Fuc(a1-6)]GlcNAc
# Procedure, shortened: as §1
# Gal(b1-3)GlcNAc6S = test system: Gal(b1-3)GlcNAc6S
# Procedure, shortened: as §1
substance,measurement,setting,value
"BambL (Burhholderia ambifaria), Q0B4G1",glycan array binding signal (z-score),[1],-0.312
same,glycan array binding signal (z-score),[2],-0.317
LcI (Legionella pneumophila),glycan array binding signal (z-score),[3],0.389
same,glycan array binding signal (z-score),[4],-0.388
same,glycan array binding signal (z-score),[5],-0.157
same,glycan array binding signal (z-score),[6],3.69
"SpGH101 (Streptococcus pneumoniae), Q8DR60",glycan array binding signal (z-score),[2],1.28
"Wza (Escherichia coli), P0A930",glycan array binding signal (z-score),[1],-0.658
Epa22,glycan array binding signal (z-score),Gal(b1-3)GlcNAc(b1-2)Man,-0.018
AgI/IIC123-GFP (Streptococcus mutans),glycan array binding signal (z-score),[7],5.61
same,glycan array binding signal (z-score),[8],-0.036
same,glycan array binding signal (z-score),[5],0.823
same,glycan array binding signal (z-score),Gal(b1-3)GlcNAc6S,-0.244

# — the supplement of paper PMC8728848
